Screening results: PubChem BioAssay, several laboratories
tim23-1 inh: inhibits growth of tim23-1 mutant yeast; S. cerevisiae tim23-1 growth, BacTiter-Glo luminescence, 24 h; inhibition, % at 20 µM; 1.3% of 330,000 active;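 active means growth inhibition of the mutant yeast at or above 50%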;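 further: temperature-sensitive mutant grown at 25 °C; plate controls were DMSO-treated mutant yeast for no effect and medium wells lacking yeast for full effect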
TIM10 inh: TIM10 yeast growth inhibition | S. cerevisiae TIM10 strain growth, BacTiter-Glo luminescence, 24 h | inhibition, % at 10 µM | 1.4% of 330,000 active;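 active means inhibition of 40% or more at the single tested concentration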;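 further: wild-type TIM10 isogenic control strain grown at permissive 25 °C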
NALP3 yeast inh: inhibitors of NALP3 inflammasome in yeast. inhibition, % at 10 µM. Yeast reconstituted NLRP3/ASC/caspase-1, beta-gal luminescence, 24 h. AID 2825. 0.39% of 330,000 active;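 active means inhibition of 50% or more; inactive means inhibition below 50%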;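 further: plate controls were induced DMSO wells for no effect and uninduced yeast grown without galactose for full effect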
NALP1 yeast inh: inhibitors of NALP1 inflammasome in yeast; S. cerevisiae NALP1/ASC/caspase-1 growth, X-gal OD620, 72 h; inhibition, % at 10 µM; 0.61% of 280,000 active; in the data active means inhibition mostly above about 24%, no sharp cut-off; inactive means mostly below about 32%
tim10-1 inh: tim10-1 yeast growth inhibition. S. cerevisiae tim10-1 ts strain growth, BacTiter-Glo, 24 h. inhibition, % at 20 µM. 2.2% of 330,000 active. AID 463190;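 active means inhibition of at least 40%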;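 further: mutant grown at 25 °C; 0% = DMSO wells with yeast and 100% = wells holding no yeast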
V-ATPase pH: alters yeast V-ATPase proton transport. S. cerevisiae, pHLuorin cytosolic pH fluorescence. response, % at 10 µM. 0.37% of 350,000 active. AID 504577; in the data active means response mostly above about 7.3%, no sharp cut-off; inactive means mostly below about 5.4%; further: actives read high
tim10-1 conf: tim10-1 yeast growth inhibition, confirmed; shares compounds with tim10-1 inh; S. cerevisiae tim10-1 ts strain growth, BacTiter-Glo, 24 h; inhibition, % at 20 µM; 56% of 7,400 active; AID 463213;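 active means inhibition of yeast growth at or above a set limit in either of two repeat tests at 20 µM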;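 further: tim10-1 mutant grown at permissive 25 °C to find synthetic lethal compounds; 0% = DMSO yeast wells and 100% = medium wells without yeast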
tim10 confirm: confirmation of TIM10 yeast growth inhibitors; shares compounds with TIM10 inh; S. cerevisiae tim10 strain growth, BacTiter-Glo luminescence, 24 h; inhibition, % at 10 µM; 63% of 4,600 active; AID 463215;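 active means inhibition of yeast growth at or above a set limit in either of two replicates at 10 µM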;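 further: this counterscreen used the strain with wild-type TIM10; 0% = yeast with DMSO and 100% = medium wells lacking yeast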
tim23-1 conf: confirmation of tim23-1 mutant yeast growth inhibitors. S. cerevisiae tim23-1 growth, BacTiter-Glo luminescence, 24 h. inhibition, % at 20 µM. 83% of 4,400 active. shares compounds with tim23-1 inh;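 active means inhibition above about 39% in either of two replicate wells at 20 µM, limit read from the data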;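 further: temperature-sensitive tim23-1 mutant grown at 25 °C; 0% = DMSO wells with yeast and 100% = medium wells without yeast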
Starred values were filed as active, the others as inactive; nt = no result given. In the library only some 4.2% were active in any assay of this set; here they are far more common.

SMILES | tim23-1 inh | TIM10 inh | NALP3 yeast inh | NALP1 yeast inh | tim10-1 inh | V-ATPase pH | tim10-1 conf | tim23-1 conf | others
O=c1oc2cc(Oc3c([N+](=O)[O-])cc(C(F)(F)F)cc3[N+](=O)[O-])ccc2c2c1CCCC2 | 75.9* | 68.5* | 29.3 | 0.2 | 71.9* | -0.6 | 64.6* | 78.7* | tim10 confirm=73.5*
Cc1ccc(NC(=S)N2CCCC(O)C2)cc1 (centres undefined) | 1.7 | 5.4 | 6.0 | 4.6 | -1.2 | 0.0 | nt | nt
COC(=O)c1c(NC(=O)c2cccc(S(=O)(=O)N3CCN(C)CC3)c2)sc(C)c1C | 55.1* | 28.3 | 5.3 | nt | 57.1* | -5.9 | 42.5* | 47.0*
N#CCOc1coc(CN2CCN(c3ccccc3)CC2)cc1=O | 13.6 | 0.5 | 8.2 | 9.5 | 9.0 | 2.8 | nt | nt
O=C(/C=C/c1ccccc1O)c1ccco1 | 51.9* | 39.5 | 17.9 | 10.2 | 43.7* | -3.4 | 34.6* | 50.2*
COc1ccc(C(=O)N/C(=C\c2ccc3c(c2)OCO3)C(=O)N2CCOCC2)cc1 | 16.1 | 2.6 | 9.7 | 4.7 | 6.9 | 6.9 | nt | nt
Cc1ccccc1NC1=C/C(=N\S(=O)(=O)c2ccc(C(=O)O)cc2)c2ccccc2C1=O | 48.2 | 21.3 | 42.4 | 19.2 | 26.8 | -3.8 | nt | nt
CCOc1ccc(NC(=O)C/C(C)=N/NC(=O)COc2ccc(Br)cc2C)cc1 | 10.8 | 8.8 | 1.4 | 1.0 | -8.2 | -0.4 | nt | nt
Cc1ccc(S(=O)(=O)N(C)C)cc1NC(=O)Cn1c(CN2CCOCC2)nc2ccccc2c1=O | -4.5 | 10.9 | 16.3 | -7.0 | 18.0 | -0.7 | nt | nt
CCCN(C(=O)CSc1ncnc2sccc12)c1c(N)n(Cc2ccccc2)c(=O)[nH]c1=O | -7.4 | 2.3 | 11.0 | nt | -7.7 | 1.0 | nt | nt
CCC(C)n1c(/C=C/c2ccccc2)nc2ccccc21 (centres undefined) | 53.1* | 43.7* | 11.0 | 19.5 | 45.4* | 3.2 | 35.4* | 50.2* | tim10 confirm=22.6
Cc1cc(C)c(C)c(S(=O)(=O)N2CCN(C(=O)CNC(=O)c3ccco3)CC2)c1C | 13.2 | 7.6 | 16.4 | nt | -2.6 | 0.4 | nt | nt
CCCCCCN(C(=O)CCCCCN1C(=O)NC(c2ccc([N+](=O)[O-])cc2)C(C(=O)OCc2ccccc2)=C1C)C(C(=O)NCCCC)C1CCCCC1 (centres undefined) | 19.3 | -10.5 | nt | nt | 4.8 | -3.3 | nt | nt
CCCN1CCc2c(sc3nc(SC)n(-c4ccccc4)c(=O)c23)C1 | -7.7 | -53.2 | 20.4 | 2.3 | -13.2 | 1.8 | nt | nt
Nc1ncnc2c(C3OC(CO)C(O)C3O)c[nH]c12 (centres undefined) | nt | nt | nt | nt | nt | -2.0 | nt | nt
CC(=O)NC(C)c1cc(Cl)c2ccccc2c1O (centres undefined) | 22.9 | 5.3 | 8.5 | nt | 2.5 | 3.9 | nt | nt
O=C(Cc1cccc2ccccc12)NN1C(=O)/C(=C\c2cccnc2)SC1=S | 3.2 | 0.9 | -13.1 | nt | 5.5 | -1.6 | nt | nt
N/C(=N\OC(=O)C1CCCCC1)c1cccc(Br)c1 | 75.3* | 73.8* | 10.7 | 2.6 | 67.5* | 3.2 | 62.3* | 80.7* | tim10 confirm=58.5*
O=C(CS(=O)c1ccc(C(F)(F)F)cc1[N+](=O)[O-])Oc1ccc(Cl)cc1 (centres undefined) | 70.4* | 54.9* | -13.3 | -4.3 | 46.7* | 0.8 | 47.1* | 67.5* | tim10 confirm=36.1*
N/C(Cc1ccc(Cl)c(Cl)c1)=N\OC(=O)c1cccs1 | 61.6* | 86.0* | 21.7 | 21.6 | 56.0* | 1.6 | -3.6 | 42.4* | tim10 confirm=84.3*
CCCC(=O)c1ccc(N2CCN(C(=O)c3ccccc3Br)CC2)c(F)c1 | 52.5* | 27.7 | 20.2 | 4.2 | 46.3* | 3.5 | 37.8* | 47.0*
Cc1c(C)n2c(SCC(=O)N3CCCCC3)nnc2[nH]c1=O | 2.6 | -0.3 | 8.8 | nt | 2.1 | 0.8 | nt | nt
COc1ccc(N2CCN(C(=O)c3cn(CC4CCCCC4)nn3)CC2)cc1 | -2.4 | 2.0 | 4.5 | 5.8 | -0.2 | -1.7 | nt | nt
CCn1c(O)c(C2=c3ccccc3=NC2=O)c2cc(Br)ccc21 | 74.6* | 60.4* | 29.0 | 19.0 | 61.1* | nt | 51.4* | 69.3* | tim10 confirm=68.1*
Cc1cc(C)cc(OC(=O)CS(=O)c2ccc(C(F)(F)F)cc2[N+](=O)[O-])c1 (centres undefined) | 65.6* | 30.7 | 20.7 | 11.9 | 50.8* | 1.7 | 27.8* | 68.0*
SMILES | tim23-1 inh | TIM10 inh | NALP3 yeast inh | NALP1 yeast inh | tim10-1 inh | V-ATPase pH | tim10-1 conf | tim23-1 conf | others
CCc1ccc2oc(-c3cc(N)ccc3Cl)nc2c1 | 56.4* | 49.5* | 8.4 | 6.9 | 44.5* | 8.9 | 27.1 | 47.1* | tim10 confirm=23.2
COc1ccc2c(c1)CC/C2=N\OC(=O)c1ccccc1OC | 81.1* | 71.2* | 6.6 | -2.9 | 52.8* | -1.4 | 38.2* | 79.5* | tim10 confirm=80.4*
Cn1cc(C(=O)NC2CCCCC2)c(=O)c2cc(S(=O)(=O)N3CCOCC3)ccc21 | 7.1 | 10.2 | 4.8 | -1.3 | 11.6 | 2.3 | nt | nt
CN1CCN(CC(O)Cn2c3ccccc3c3ccccc32)CC1 (centres undefined) | 1.4 | 1.1 | 0.7 | 32.1 | -11.3 | -2.3 | nt | nt
COc1ccc(C2=NOC(C(=O)Nc3ccc(C(C)=O)cc3)C2)cc1OC (centres undefined) | -1.7 | 5.6 | 14.8 | 7.5 | 20.9 | 1.2 | nt | nt
C/C(=N\Nc1ccc(F)cc1F)c1ccccc1O | 18.9 | 0.1 | -1.2 | 3.1 | 28.5 | 1.7 | nt | nt
COc1ccc(OCc2cc(/C=N\NC(=O)c3ccccc3)ccc2OC)cc1 | 51.9* | 34.5 | 25.7 | -3.3 | 48.9* | -2.5 | 31.3 | 44.6*
CN(C)CCCN(C(=O)c1ccc(S(=O)(=O)N(C)C)cc1)c1nc2ccc(F)cc2s1 | -0.6 | 12.5 | -8.8 | 2.4 | 13.6 | -1.0 | nt | nt
S=C(NCc1ccco1)Nc1ccc(Oc2ccc(Cl)cc2)cc1 | 62.6* | 37.5 | 1.7 | 21.9 | 46.3* | 1.2 | 60.1* | 75.6*
CCOc1ccccc1N(CC(=O)Nc1cccc2ccccc12)S(C)(=O)=O | 21.6 | 7.6 | -2.5 | 17.4 | 16.2 | 2.1 | nt | nt
Cc1cccc(Cn2cc(/C=C/[N+](=O)[O-])c3ccccc32)c1 | 67.2* | 66.8* | 6.3 | 9.8 | 65.6* | 0.0 | 71.3* | 73.8* | tim10 confirm=82.2*
CCCOc1ccc(N)cc1N | 56.5* | 21.8 | 22.6 | -0.5 | 49.7* | 1.0 | 18.9 | 36.0
Nc1cccc2c1C(=O)N(C(=O)/C=C/c1ccc(F)cc1)C2=O | 74.2* | 49.3* | -5.7 | 8.8 | 58.8* | -10.4 | 60.8* | 86.1* | tim10 confirm=47.0*
CCCCCc1ccc(CC(=O)Nn2c(C)nc3ccccc3c2=O)cc1 | 52.3* | 7.4 | 33.4 | -26.9 | 59.9* | 4.7 | 48.2* | 69.3*
N/C(=N\OC(=O)c1cccs1)C1(c2ccc(Cl)cc2Cl)CC1 | 74.3* | 65.8* | -1.2 | 13.8 | 50.0* | -0.5 | 44.7* | 73.3* | tim10 confirm=76.2*
